Screening results as filed in PubChem BioAssay.
Pf Dd2 inh: Plasmodium falciparum Dd2 growth inhibition. AID 1347417. P. falciparum Dd2 growth, SYBR Green, 72 h. 120,000 tested, 4.3% active. Potency, µM (top dose mostly 28.9 µM), actives largely listed as inhibitors; active = well fitted inhibition curve with a large enough effect; note: nearly all actives have a fitted effect of over 65% in size
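Readout: SYBR Green fluorescence, 485 nm excitation, 535 nm emission, after ~16 h lysis at 37C. Before that, Dd2-infected red cells (2.5% hematocrit) grew 72 h with compound, 29 uM top final concentration.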
Of the large screens only hits and unclear results are named; the others gave an inactive call. Many of the other results were omitted from the sample, so hits are more common in it than they were.

COCCNC(=O)C1COC2(CCN(C(=O)c3ccc(F)cc3)CC2)N1C(=O)c1ccccc1 (stereo not given)	none
Cc1ccc(OCC(=O)N2CCCC(c3nn(C)c(=O)n3C(C)C)C2)cc1 (stereo not given)	none
CC(C)CC1=NC2(CCN(C(=O)c3ccoc3)CC2)C(=O)N1	none
COc1ccccc1NC(=O)c1c(NC(=O)c2ccccc2F)sc2c1CCC2	none
Cc1ccc(CNC(=O)c2ccc(Cn3c(SCc4ccc(F)cc4)nc4cccnc43)cc2)o1	Pf Dd2 inh 11µM
CN1CC[C@H]2CN(C(=O)c3cn(-c4ccccc4)nn3)C[C@@]2(C(=O)O)C1	none
Cc1ccc(NC(=O)CN2C(=O)NC3(CCC(C)CC3)C2=O)cc1C (stereo not given)	none
O=c1[nH]nc2n1CCN(Cc1ccc3c(c1)CCO3)CC2	none
O=C(COc1ccc(Cl)cc1)Nc1sc2c(c1C(=O)Nc1cccc(Cl)c1)CCCC2	none
CC(=O)Nc1ccc([C@@H](O)[C@H]2COCC(=O)N2CCCc2ccccc2)cc1	none
COc1ccc2[nH]c3c(c2c1)CCN(C)C31CCN(C(=O)C2CCCC2)CC1	none
COc1cccc(CN2CCOCCNC(=O)CC2)c1	none
COCCN1C(=O)c2ccccc2C(C(=O)NCc2ccco2)C12CCCCC2 (stereo not given)	none
Cc1cc(C)cc(NC(=O)C2CCCN2S(=O)(=O)c2cccc3nsnc23)c1 (stereo not given)	Pf Dd2 inh 3.2µM
CC1=C[C@@H](CNC(=O)C2CC2)[C@H](C(C)C)C[C@H]1Cc1nnc(-c2ccccc2F)o1	Pf Dd2 inh 15.8µM
O=[N+]([O-])c1cccc(-c2ncc[nH]2)c1	none
COc1ccc(-c2nc(CSCC(=O)N3CCN(c4cc(Cl)ccc4C)CC3)c(C)o2)cc1	none
COc1cc(=O)n2c(c1C(=O)Nc1cc(C)ccc1F)CCCC2	none
Cc1noc(C)c1Cc1ccc(C(=O)NC2CCc3nnc(C)n3CC2)o1 (stereo not given)	none
Cc1cc(CN2C[C@@H](CO)[C@H](NC(=O)C3CC3)C2)n(C)n1	none
CNC(=O)c1noc([C@@H]2CC(F)(F)CN2C2CCOCC2)n1	none
CC(=O)Nc1ccc(CN2C[C@@H](F)[C@@H](OCc3nc4cc(C)c(C)cc4[nH]3)C2)cc1	Pf Dd2 inh 11µM
Cc1nc2c(c(-c3ccc(O)cc3)n1)CN(Cc1cccc3ccccc13)CC2	none
Cc1nc2c(c(-c3ccc(O)cc3)n1)CN(C(=O)C1CCCC1)CCC2	none
Fc1ccc(-c2noc([C@@H]3Cc4nc[nH]c4CN3Cc3ccccc3)n2)cc1Cl	none
O=C1c2cnc(-c3cncnc3)nc2OCCN1c1cccc(C(F)(F)F)c1	none
CCOC(=O)c1c(NC(=O)c2cc(Cl)ccc2Cl)sc2c1CCCC2	none
CN1CC(=O)N(c2ccccc2F)Cc2c1ncnc2N1CCC(c2ccccc2)CC1	none
CS(=O)(=O)Nc1ccc(C2(C(=O)NCc3ccc4c(c3)OCO4)CCCCC2)cc1	none
CCc1cccc(-n2c(=O)c3cccnc3n2CC(=O)Nc2ccccc2C(=O)OC)c1	none
COc1cccc(-c2ccccc2NC(=O)C2CCN(C/C(C)=C/c3ccccc3)CC2)c1	Pf Dd2 inh 8.9µM
Cc1cccc(OCC(=O)NC2CCc3nn(CC4CC4)c(=O)n3CC2)c1 (stereo not given)	none
CC(C)(CC(=O)O)CC(=O)N1Cc2[nH]cnc2C[C@H]1c1nc(Cc2ccccc2)no1	none
O=C(Nc1ccccc1)N1CCN(c2ccc(Cl)nn2)C(=O)C1	none
O=C(O)C1CC2(CCN(C(=O)NCCc3ccccc3)CC2)CN1 (stereo not given)	none
CN1CC(=O)N(c2ccccc2)Cc2c(NCc3ccc(F)cc3)ncnc21	none
CN(C)C(=O)c1ccc2c(c1)n(Cc1ccc(F)cc1)c(=O)c1ccnn12	Pf Dd2 inh 10µM
Cc1ccc(-c2nc3ccc(Cl)cn3c2Nc2ccc3c(c2)OCCO3)s1	none
Cc1ccc(-c2nnc(Nc3ccccc3O)c3ccccc23)cc1	none
Cc1ccc(C)c(NC(=O)c2nnn(CC(=O)Nc3cccc(C)c3C)c2N)c1	none
O=S(=O)(c1cccc(Cl)c1)c1nnn2c1nc(NCc1ccc3c(c1)OCO3)c1sccc12	none
CC(C)NC(=O)C[C@@H]1c2nc(NC(=O)c3ccc(F)cc3)sc2C[C@@H]2[C@](C)(CO)[C@H](O)CC[C@]21C	none
c1ccc2c(c1)CCN2c1nccnc1OC1CCNC1 (stereo not given)	Pf Dd2 inh 7.9µM
O=C(c1ccco1)N1CCCC(Cc2nc(C3CCOCC3)no2)C1 (stereo not given)	none
COC(=O)c1ccc(Nc2nnc(-c3ccc(C)c(S(=O)(=O)N4CCN(C)CC4)c3)c3ccccc23)cc1	Pf Dd2 inh 1.6µM
CCc1ccccc1NC(=O)Nc1cc(C(=O)NCc2ccccc2OC)ccc1N1CCCC1	none
CCOc1ccc(NC(=O)C2CCCN(c3nnc(C)c4c(C)n(-c5ccccc5)nc34)C2)cc1 (stereo not given)	none
Cc1ccc(C(=O)NCC(=O)N2CCCCCCNC(=O)CC2c2ccccc2)s1 (stereo not given)	none
CN(CC1(C)CCOCC1)C(=O)c1ccnn1C	none
CCN1c2cc(C(=O)NCc3ccc(F)cc3Cl)ccc2C(=O)N2CCCCC21 (stereo not given)	none
Cc1ccc(C)c(N2CCN(c3nc4ccc(C(=O)c5ccccc5)cc4n4cnnc34)CC2)c1	none
COc1ccc(C)cc1Nc1c2c(nc3nc(-c4cccs4)nn13)CCCC2	none
Cc1cc(N2CCC(NS(=O)(=O)c3cn(C)c(C)n3)C2=O)ccc1F (stereo not given)	none
Cn1nnnc1SCCCNCc1cccc(OCc2ccc(F)cc2)c1	Pf Dd2 inh 5.6µM
Cn1ccc2c(C(=O)NCCc3cnc[nH]3)nc(-c3ccccc3)cc21	none
CC(C)c1nc2c(c(-c3ccc(O)cc3)n1)CN(C(=O)Nc1ccc(Cl)cc1)CC2	Pf Dd2 inh 11µM
CC1=C[C@@H](CN(C)CCc2ccccn2)[C@H](C(C)C)C[C@H]1Cc1nnc(-c2ccncc2)o1	Pf Dd2 inh 3.55µM
COc1ccc(NC(=O)C(=O)NCCc2ccccc2)cc1OC	none
Cc1ccc(CN2CCC(C3CCN(S(C)(=O)=O)CC3)C2)o1 (stereo not given)	none
CNC(=O)CN(C)Cc1cc(Cl)ccc1OCC(O)CN1CCCCCC1 (stereo not given)	Pf Dd2 inh 2.8µM
COCCNC(=O)C(NC(=O)c1ccc(C)cc1)C1CCN(C(=O)c2ccc(Cl)cc2)CC1 (stereo not given)	none
CCOC(=O)c1c(NC(=O)c2ccc(C)c(C)c2)sc2c1CCCCC2	none
COc1ccc(-c2nc(CSCC(=O)N3CCN(c4cccc(C)c4C)CC3)c(C)o2)cc1OC	Pf Dd2 inh 10µM
CC1=C[C@@H](CN2CCC(C(N)=O)CC2)[C@H](C(C)C)C[C@H]1Cc1nnc(C(C)(C)C)o1	none
CCO[C@H]1CN(C(=O)CSc2ccc(Cl)cc2)C[C@@H]1O	none
Cc1ncoc1C(=O)N1C[C@H]2OC(=O)N(CCc3cccc(Cl)c3)[C@H]2C1	none
Cc1cc(=O)n(Cc2ccccc2)c2c1c(C)nn2-c1ccccc1	none
CS(=O)(=O)N1C[C@@H](Oc2ccccc2)C[C@H]1C(=O)N1CCOCC1	none
O=C(c1ccccc1F)N1CCC(c2nn(Cc3ccccc3)c(=O)[nH]2)CC1	none
